Entries with a potency or affinity are not part of this list. Values without a mark were called inactive.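 The calls were made as follows: active = signal-lowering compounds whose fitted half-maximal concentration is at or below twice the top tested dose in every run; inconclusive = runs disagree, flat 30 to 70% inhibition, or poor curve fit; inactive = the rest.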
biological target: Protein S100-A4 (Homo sapiens) (UniProt P26447); test: S100A4-myosin IIA binding inhibitor potency, dose response, biochemical, fluorescence polarization, cherry-picked hits (AID 687001); conditions: FP, S100A4/TAMRA-myosin IIA peptide binding; series mostly up to 11 µM; activity change, negative = inhibition: at the top concentration;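 also: 0% = DMSO neutral control wells and -100% = TFP positive control wells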
Sequence (P26447 whole entry, looked up): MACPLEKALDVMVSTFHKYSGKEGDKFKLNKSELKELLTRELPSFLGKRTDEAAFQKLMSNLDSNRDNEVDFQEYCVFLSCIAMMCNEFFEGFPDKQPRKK

Point of comparison: Cc1cc(C)c(NC(=O)CS(=O)CC(=O)NCCN2CCCCCC2)c(C)c1 (stereo not drawn), “activity change, negative = inhibition” value 2.36%. Against it:
- Nc1[nH]c(C(=O)c2ccccc2)c(-c2ccccc2C(F)(F)F)c1C(=O)NCc1cccc2ccccc12 — higher, 7.4%
- C[C@@H]1CCCCO[C@H](CN(C)S(=O)(=O)c2ccc(Cl)cc2)[C@@H](C)CN([C@@H](C)CO)C(=O)c2cc(NS(=O)(=O)c3ccc(F)cc3)ccc2O1 — higher, 19.7%
- CC(C)NC(=O)COc1coc(CN2CCN(c3ccccc3)CC2)cc1=O — lower, -3.46%
- COCCNC(=O)C1CCCN(Cc2ccc(C(C)C)cc2)CC1 (stereo not drawn) — lower, -5.75%
- CCc1nc2c(OCc3ccccc3OC)cccn2c1N(C)C(=O)C(C)C — lower, 1.5%
- Cc1cnc(C(=O)OCC(=O)c2ccccc2)cn1 — higher, 9.27%
- COCC(=O)N1C[C@H]2[C@@H](c3ccccc31)[C@@H](CO)N2C(=O)Nc1ccccc1F — higher, 3.09%
- COc1ccc(S(=O)(=O)NCC2CCCN(Cc3cccc(C(C)=O)c3)C2)cc1 (stereo not drawn) — higher, 10.8%
- O=C(O)c1ccc(/C=C2\SC(=S)N(NC(=O)c3ccccc3)C2=O)cc1 — higher, 12.4%
- CO[C@@H]1CN(C)C(=O)c2ccc(NC(C)=O)cc2OC[C@H](C)N(Cc2cc(F)ccc2F)C[C@@H]1C — lower, -0.038%
- COc1cccc(CC(NC(C)=O)C(=O)NC2CCN(S(=O)(=O)c3ccc(NC(C)=O)cc3)CC2)c1OC (stereo not drawn) — lower, -4.43%
- CCOCCCNC(=O)c1ccc2c(c1)N(CC)C(=O)c1ccccc1S2=O (stereo not drawn) — lower, -1.78%
- COc1ccccc1CN1[C@H](CO)[C@H]2c3ccccc3N(C(=O)c3cccnc3)C[C@H]21 — lower, 0.714%
- CCOC(=O)Cc1csc(NC(=O)c2c(-c3ccccc3)noc2C)n1 — lower, -2.68%
- C[C@@H]1CN([C@H](C)CO)S(=O)(=O)c2ccc(-c3cccnc3)cc2O[C@@H]1CN(C)C(=O)CC1CC1 — higher, 2.97%
- CCCNC(=O)N1C[C@H](O)COC[C@@H]2O[C@@H](CC(=O)NCCCN3CCOCC3)CC[C@H]21 — lower, -0.017%
- CC1CCN(C(=O)CSc2n[nH]c(-c3cccs3)n2)CC1 — lower, -5.44%
- C[C@H](CO)N1C[C@H](C)[C@H](CN(C)C)Oc2cc(C3=CCCC3)ccc2S1(=O)=O — higher, 3.56%
- COc1ccc(NC(=O)Nc2ccc3c(c2)CC(=O)N([C@@H](C)CO)C[C@@H](C)[C@H](CN(C)Cc2ccccc2)O3)cc1 — lower, -1.54%
- CN1C(=O)c2cc(NC(=O)C3CCC3)ccc2OC[C@@H]2O[C@@H](CC(=O)NCc3ccccc3F)CC[C@@H]21 — lower, 2.16%
- CC(C)(C)c1cc[n+](-c2[nH]c(=O)sc2/C=N/N=C(\[O-])c2ccccc2)cc1 — lower, 0.307%
- CC(C)NC(=O)N(C)C[C@@H]1Oc2cc(-c3ccncc3)ccc2S(=O)(=O)N([C@H](C)CO)C[C@H]1C — lower, -0.107%
- Cc1ccccc1CNS(=O)(=O)c1c(C(=O)N2CCCC2)c(C)n(C)c1C — lower, 0.538%
- CCS(=O)(=O)c1nc(S(=O)(=O)c2ccc(C)cc2)c(NCCCN2CCCC2=O)s1 — lower, -0.155%
- CCc1noc(C)c1C(=O)Nc1nc(-c2ccc(OC)cc2OC)cs1 — higher, 15.2%
- O=C(OCc1cc(=O)n2ccsc2n1)c1ccc(OC(F)F)cc1 — lower, -1.21%
- CC(C)Cc1cc(C(=O)NCCCN2CCOCC2)no1 — lower, -0.225%
- CCN(CC(=O)Nc1ccccc1C(F)(F)F)C(=O)c1ccc(NC(=O)c2cccs2)cc1 — lower, 0.852%
- CC(C)NC(=O)N1[C@@H](CO)[C@@H](c2ccccc2)C12CN(C(=O)Cc1cccnc1)C2 — higher, 3.57%
- C=CCn1c(C)nnc1SCC(=O)Nc1ccccc1C(=O)NC1CC1 — lower, -4.66%
- O=C(c1cnn(C(=O)c2ccco2)c1)c1cc(Cl)cc(Cl)c1O — higher, 28.1%
- CN1c2ccc(-c3cccc(C#N)c3)cc2[C@H]2[C@H](CCN2S(=O)(=O)c2ccccc2F)[C@H]1CO — higher, 10.8%
- COC(=O)C(c1ccccc1)C(CC(=O)c1ccccc1)c1ccccc1 (stereo not drawn) — lower, -2.72%
- S=c1[nH]nc(Nc2cccc3ccccc23)s1 — lower, -1.11%
- O=C(NCCNC(=O)c1cccc(O)c1)c1cccc(O)c1 — lower, -2.43%
- O=C(Nc1ccc(S(=O)(=O)N2CCCCC2)cc1)C1CC(=O)N(Cc2ccccc2)C1 (stereo not drawn) — higher, 2.45%
- CC(C)(C)c1cc(CCC(=O)N2CCC2)cc(C(C)(C)C)c1O — lower, -0.818%

From PubChem BioAssay AID687001 (Broad Institute, 2013)
